Where “and” joins values, the source holds several entries; their conditions need not be identical. Identical values can stand only once. Among all 5,500 compounds or so, about 2,000 (36%) were called active. Not shown: some 18% with an inconclusive outcome. Rule as the data show it: active = normalized growth mostly below about 0.91 (no sharp cut-off); inconclusive = no clear call, values can overlap the other calls; inactive = mostly above about 0.92. Some of the results follow.
Assay: chemical genetic growth profiling, strain panel (AID 1159580);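 also: tested at 20 µM; growth read once vehicle control cultures reached saturation at 30 °C; 1 = growth at the plate median or of vehicle wells; lower values mean less growth of the strain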
Conditions: S. cerevisiae deletion strains, growth OD

Measured: normalized growth

CC1(C)S[C@@H]2[C@H](NC(=O)Cc3ccccc3)C(=O)N2[C@H]1C(=O)O
inactive: locus YAL021C, strain ccr4, active compounds read low 1.03 | locus YAL026C, strain drs2, active compounds read low 1.04 | locus YAL030W, strain snc1, active compounds read low 1.03 | locus YBL061C, strain skt5, active compounds read low 1.04 | locus YBR009C, strain hhf1, active compounds read low 1.03 | locus YBR021W, strain FUR4, active compounds read low 1.01 | locus YBR023C, strain chs3, active compounds read low 1.04 | locus YBR171W, strain sec66, active compounds read low 1.04 | locus YBR229C, strain ROT2, active compounds read low 1 | locus YBR231C, strain swc5, active compounds read low 1.02 | locus YBR279W, strain paf1, active compounds read low 1.02 | locus YCL011C, strain gbp2, active compounds read low 1.04 | locus YCL016C, strain dcc1, active compounds read low 1.03 | locus YCL029C, strain bik1, active compounds read low 1.02 | locus YCL061C, strain MRC1, active compounds read low 1.02 | locus YCL069W, strain vba3, active compounds read low 1.04 | locus YCR088W, strain abp1, active compounds read low 1.03 | locus YDL005C, strain med2, active compounds read low 1.02 | locus YDL035C, strain GPR1, active compounds read low 1.01 | locus YDL040C, strain nat1, active compounds read low 1.03 | locus YDL074C, strain BRE1, active compounds read low 1.01 | locus YDL101C, strain DUN1, active compounds read low 1.01 | locus YDL134C, strain PPH21, active compounds read low 1 | locus YDL185W, strain tfp1, active compounds read low 1 | locus YDL192W, strain arf1, active compounds read low 1.02 | locus YDR001C, strain nth1, active compounds read low 1.01 | locus YDR069C, strain doa4, active compounds read low 1 | locus YDR101C, strain arx1, active compounds read low 1.02 | locus YDR137W, strain rgp1, active compounds read low 1.03 | locus YDR150W, strain NUM1, active compounds read low 1 | locus YDR159W, strain sac3, active compounds read low 1.02 | locus YDR162C, strain NBP2, active compounds read low 1.01 | locus YDR195W, strain ref2 1.01 | locus YDR297W, strain sur2, active compounds read low 1.01 | locus YDR318W, strain mcm21, active compounds read low 1.02 | locus YDR334W, strain swr1, active compounds read low 1.04 | locus YDR335W, strain msn5, active compounds read low 1.03 | locus YDR388W, active compounds read low 1.02 | locus YDR392W, strain spt3, active compounds read low 0.994 | locus YDR502C, strain sam2, active compounds read low 1.02 | locus YEL003W, strain gim4, active compounds read low 1.03 | locus YEL037C, strain rad23, active compounds read low 1.03 | locus YEL061C, strain CIN8 (second series), active compounds read low 1.02 | locus YEL061C, strain CIN8, active compounds read low 1 | locus YER015W, strain faa2, active compounds read low 1.03 | locus YER016W, strain bim1, active compounds read low 1.02 | locus YER110C, active compounds read low 1.03 | locus YER111C, strain swi4, active compounds read low 1.01 | locus YER155C, strain BEM2 (second series), active compounds read low 1.03 | locus YER155C, strain BEM2, active compounds read low 0.999 | locus YER167W, strain BCK2, active compounds read low 1 | locus YFR010W, strain ubp6, active compounds read low 1.03 | locus YGL078C, strain dbp3, active compounds read low 1.01 | locus YGL086W, strain mad1, active compounds read low 1.01 | locus YGL167C, strain pmr1, active compounds read low 1.04 | locus YGL173C, strain kem1, active compounds read low 1.05 | locus YGL227W, strain vid30, active compounds read low 1.05 | locus YGL240W, strain doc1, active compounds read low 0.993 | locus YGL248W, strain PDE1, active compounds read low 1.01 | locus YGL253W, strain hxk2, active compounds read low 1.04 | locus YGR078C, strain PAC10, active compounds read low 1.01 | locus YGR135W, strain pre9, active compounds read low 1.02 | locus YGR252W, strain gcn5, active compounds read low 0.994 | locus YHR013C, strain ard1, active compounds read low 1.03 | locus YHR027C, strain rpn1, active compounds read low 1.01 | locus YHR030C, strain SLT2, active compounds read low 1.01 and 0.977 | locus YHR079C, strain IRE1 (second series), active compounds read low 1.03 | locus YHR079C, strain IRE1, active compounds read low 0.981 | locus YHR094C, strain hxt1, active compounds read low 1.02 | locus YHR129C, strain ARP1, active compounds read low 0.999 | locus YHR142W, strain chs7, active compounds read low 1.06 | locus YHR200W, strain rpn10, active compounds read low 1.02 | locus YIL066C, strain RNR3, active compounds read low 1 | locus YIL073C, strain SPO22, active compounds read low 1.05 | locus YIL125W, strain kgd1, active compounds read low 1.01 | locus YIR030C, strain dcg1, active compounds read low 1.02 | locus YJL092W, strain hpr5, active compounds read low 1.03 | locus YJL095W, strain BCK1 (second series), active compounds read low 1.02 | locus YJL095W, strain BCK1, active compounds read low 1 and 0.971 | locus YJL115W, strain asf1, active compounds read low 1.03 | locus YJL129C, strain trk1, active compounds read low 1.05 | locus YJL134W, strain LCB3, active compounds read low 1.01 | locus YJL154C, strain vps35, active compounds read low 1.03 | locus YJL164C, strain tpk1, active compounds read low 1.04 | locus YJL166W, strain qcr8, active compounds read low 1.01 | locus YJL168C, strain set2, active compounds read low 1.02 | locus YJL187C, strain SWE1 (second series), active compounds read low 1 | locus YJR043C, strain POL32, active compounds read low 1

From PubChem BioAssay AID1159580 (chemical genetic matrix, 2015)
